In the library only some 3.6% were active in any assay of this set; here they are far more common.
Mtb hypoxia rep = reduces hypoxia-regulated biosensor signal in M. tuberculosis; fluorescence inhibition, % (test concentration not listed); M. tuberculosis hypoxia-regulated fluorescent reporter, fluorescence; 300,000 tested, 0.1% active; in the data active means fluorescence inhibition mostly above about 23%, no sharp cut-off; inactive means mostly below about 17%
VHR inh abs = DUSP3 (human) phosphatase inhibition; recombinant VHR phosphatase, pNPP absorbance; inhibition, % at 13.3 µM; 290,000 tested, 0.52% active; in the data active means inhibition above about 50%
Target sequence (P51452 whole entry, looked up): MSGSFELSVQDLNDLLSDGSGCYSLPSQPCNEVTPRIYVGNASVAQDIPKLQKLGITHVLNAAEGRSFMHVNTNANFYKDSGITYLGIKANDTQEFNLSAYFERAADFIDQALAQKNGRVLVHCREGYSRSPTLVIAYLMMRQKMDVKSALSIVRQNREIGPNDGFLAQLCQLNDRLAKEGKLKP
FBA Mtb inh = inhibitors of M. tuberculosis fructose-bisphosphate aldolase. P9WQA3. AID 588726. inhibition, % at 1 µM. purified M. tuberculosis FBA, fluorescence read-out. 360,000 tested, 2.3% active; in the data active means inhibition above about 27%;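 further: 0% = vehicle and 100% = reference inhibitor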
Target sequence (P9WQA3 whole entry, looked up): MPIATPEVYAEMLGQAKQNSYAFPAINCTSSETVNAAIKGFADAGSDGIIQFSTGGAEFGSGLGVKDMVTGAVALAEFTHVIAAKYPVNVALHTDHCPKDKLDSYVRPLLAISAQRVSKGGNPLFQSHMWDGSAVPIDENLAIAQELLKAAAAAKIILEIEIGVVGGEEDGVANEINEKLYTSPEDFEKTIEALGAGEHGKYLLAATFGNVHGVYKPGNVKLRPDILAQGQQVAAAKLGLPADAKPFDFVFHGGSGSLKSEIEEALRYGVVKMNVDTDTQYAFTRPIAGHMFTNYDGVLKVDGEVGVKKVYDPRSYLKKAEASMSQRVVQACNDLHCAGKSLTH
GDH-TPI inh = inhibits GDH-TPI coupling enzymes, artifact for Mtb FBA screen; GDH-TPI coupled enzyme counterscreen, NADH absorbance; inhibition, % at 4.8 µM; 360,000 tested, 1.2% active; AID 588335; in the data active means inhibition above about 30%;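 further: 0% = DMSO wells and 100% = wells lacking the enzyme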
Mtb betalactam = beta-lactam sensitization of Mtb H37Rv | M. tuberculosis H37Rv growth with meropenem, percent inhibition | inhibition, % at 25 µM | 330,000 tested, 0.27% active | AID 434955; call rule not given here;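 further: growth measured after seven days incubation then overnight dye step; 0% = bacteria only wells and 100% = bacteria with antibiotic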
Numbers without * were called inactive.

Results for COc1ccc(OCC(=O)NCc2cccnc2)cc1 ?
VHR inh abs: -4; FBA Mtb inh: -5; GDH-TPI inh: 7; Mtb betalactam: 0

How did Cc1noc(C)c1S(=O)(=O)N1CCCC(C(=O)Nc2ccc(Cl)cn2)C1 (configuration not stated) do in these assays?
VHR inh abs: 0; FBA Mtb inh: 75*; GDH-TPI inh: 2; Mtb betalactam: -10

What do the screens show for `CC(=NNC(=O)c1ccc2c(c1)OCO2)c1ccc(NC(=O)CCCC(=O)O)cc1`?
Mtb hypoxia rep: -12

How did COc1ccc(N(C(C)C(=O)NN=C(C)C(C)(C)C)S(C)(=O)=O)cc1 (configuration not stated) do in these assays?
Mtb hypoxia rep: 14

How did CC(=O)Nc1ccc(N=Nc2ccccc2)cc1 do in these assays?
Mtb hypoxia rep: 5; VHR inh abs: 8; FBA Mtb inh: -4; GDH-TPI inh: 36*; Mtb betalactam: 2

What do the screens show for `COc1cccc(-c2nc(CS(=O)(=O)CC(=O)NCCCN3C(C)CCCC3C)c(C)o2)c1` (configuration not stated)?
Mtb hypoxia rep: 5; VHR inh abs: 57*; FBA Mtb inh: 1; GDH-TPI inh: 3; Mtb betalactam: -4

How did CCOC(=O)C1=C(C)NC(=O)NC1c1ccc(-c2ccc(F)cc2)o1 (configuration not stated) do in these assays?
Mtb hypoxia rep: 8; VHR inh abs: 52*; FBA Mtb inh: 6; GDH-TPI inh: 0; Mtb betalactam: -1

How did CCOC(=O)c1cc(-c2ccccc2)nc2nc(N(CC)CC)sc12 do in these assays?
Mtb hypoxia rep: -2; VHR inh abs: -4; FBA Mtb inh: 65*; GDH-TPI inh: 10; Mtb betalactam: 24

Results for CCOC(=O)c1c(-c2ccc(OC)cc2)oc2ccc(OCC(N)=O)cc12 ?
Mtb hypoxia rep: 6; VHR inh abs: 12; FBA Mtb inh: active; GDH-TPI inh: -2; Mtb betalactam: 5

How did CC(CCN1C(Nc2ccccc2)=NCC1C)c1ccccc1 (configuration not stated) do in these assays?
Mtb hypoxia rep: 6

Results for CCc1nnc(NS(=O)(=O)c2ccc(NC(=O)/C=C/c3ccc(OC)cc3OC)cc2)s1 ?
Mtb hypoxia rep: 6; VHR inh abs: -15; FBA Mtb inh: 4; GDH-TPI inh: 40*; Mtb betalactam: -2

What do the screens show for `COC(=O)c1cc(C#N)c(N2CCN(C)CC2)nc1C`?
Mtb hypoxia rep: 5; VHR inh abs: 22; FBA Mtb inh: 1; GDH-TPI inh: 5; Mtb betalactam: 1

How did N#Cc1c(NC2CCCCC2)nc(-c2ccco2)c2c1CCCC2 do in these assays?
VHR inh abs: 15; FBA Mtb inh: 25; GDH-TPI inh: 0; Mtb betalactam: 12

Results for CCN(CC)C(=O)c1[nH]cnc1C(=O)NC(CC(C)C)C(=O)OC(C)(C)C (configuration not stated) ?
Mtb hypoxia rep: 2

What do the screens show for `Nc1cccc(CCc2ccncc2)c1`?
Mtb hypoxia rep: 4; VHR inh abs: 58*; FBA Mtb inh: -2; GDH-TPI inh: 14; Mtb betalactam: -15

Results for COCCNC(=O)C1CCN(S(=O)(=O)c2c(C)noc2/C=C/c2cccs2)CC1 ?
Mtb hypoxia rep: 3; VHR inh abs: -21; FBA Mtb inh: 0; GDH-TPI inh: 39*; Mtb betalactam: -1

How did O=[N+]([O-])c1ccc(C=NNC(=S)NN=Cc2ccc([N+](=O)[O-])cc2)cc1 do in these assays?
Mtb hypoxia rep: 5; FBA Mtb inh: -1; GDH-TPI inh: 31*

How did CC(=O)Nc1ccc2nc(-c3ccc(Br)o3)[nH]c2c1 do in these assays?
Mtb hypoxia rep: 12; VHR inh abs: -1; FBA Mtb inh: 3; GDH-TPI inh: 29; Mtb betalactam: -5

Results for O=C(O)CCc1ccc(-c2ccc(F)cc2)n1CC1CCCO1 (configuration not stated) ?
Mtb hypoxia rep: 4; VHR inh abs: -16; FBA Mtb inh: 18; GDH-TPI inh: -4; Mtb betalactam: 8

How did O=C(CNC(=O)c1ccccc1)N/N=C/c1cccs1 do in these assays?
VHR inh abs: 13; FBA Mtb inh: -2; GDH-TPI inh: -1; Mtb betalactam: 4

How did CC1CN(C)C(C)CC1=NOc1ccccc1[N+](=O)[O-] (configuration not stated) do in these assays?
Mtb hypoxia rep: 8

Results for Cn1c(O)c(N=NC(=O)CNC(=O)c2ccccc2)c2ccccc21 ?
Mtb hypoxia rep: 18; VHR inh abs: 53*; FBA Mtb inh: -4; GDH-TPI inh: 10; Mtb betalactam: -6

What do the screens show for `COCCNC(=O)/C(C#N)=C\c1ccc(CNC(=O)C(=O)Nc2ccc(C)c(C)c2)o1`?
VHR inh abs: 4; FBA Mtb inh: -1; GDH-TPI inh: 22; Mtb betalactam: -2

What do the screens show for `Cc1cccc(NC(=O)CNC(=O)COC(=O)c2ccc(C(C)(C)C)cc2)c1C`?
Mtb hypoxia rep: -3; FBA Mtb inh: 4; GDH-TPI inh: 6; Mtb betalactam: 1

Results for Cc1cc(=O)n2ccccc2c1C#N ?
Mtb hypoxia rep: -4; VHR inh abs: 16; FBA Mtb inh: active; GDH-TPI inh: 25; Mtb betalactam: -9

What do the screens show for `O=C1Nc2cc(C(=O)NCC3CCCO3)ccc2S/C1=C/c1ccccc1F` (configuration not stated)?
Mtb hypoxia rep: 9; VHR inh abs: 54*; FBA Mtb inh: -3; GDH-TPI inh: 10; Mtb betalactam: -2

Results for CCN1CC2C3C(=O)N(C)C(=O)C3[C@](C)(C1=O)N2C(=O)c1ccc(Br)cc1 (some centres not stated) ?
Mtb hypoxia rep: 19

Results for O=C(NN=Cc1coc2ccccc2c1=O)c1ccc(Cl)cc1 ?
Mtb hypoxia rep: 2

How did CC(/C=C/c1ccco1)=NNC(=O)c1cccc(Cl)c1 do in these assays?
Mtb hypoxia rep: 2

What do the screens show for `COc1ccccc1-c1coc2c(CN3CCCC(C)C3)c(O)ccc2c1=O` (configuration not stated)?
Mtb hypoxia rep: -5; VHR inh abs: 40; FBA Mtb inh: active; GDH-TPI inh: 9; Mtb betalactam: -5

How did Cn1c(=O)c2cc(NC(=O)CCc3ccccc3)ccc2n1Cc1cccc(C(F)(F)F)c1 do in these assays?
FBA Mtb inh: 127*; GDH-TPI inh: 15

What do the screens show for `COc1ccc(C(=O)NNS(=O)(=O)c2ccc(OC)cc2)cc1`?
Mtb hypoxia rep: 1; VHR inh abs: 58*; FBA Mtb inh: 1; GDH-TPI inh: -8; Mtb betalactam: 11

How did c1ccc(Oc2ccc(-c3ccn[nH]3)cc2)cc1 do in these assays?
Mtb hypoxia rep: 16; VHR inh abs: 40; FBA Mtb inh: -2; GDH-TPI inh: -3; Mtb betalactam: 3

How did COc1ccc(C2CC(c3cccc(Cl)c3)=NN2c2ccc(S(N)(=O)=O)cc2)cc1 (configuration not stated) do in these assays?
Mtb hypoxia rep: 1; FBA Mtb inh: 141*; GDH-TPI inh: 19

Results for CC1=CC(c2ccc(Cl)cc2)n2nc(N3C(=O)CCC3=O)nc2N1 (configuration not stated) ?
Mtb hypoxia rep: 6; VHR inh abs: 9; FBA Mtb inh: 167*; GDH-TPI inh: 16; Mtb betalactam: -3

What do the screens show for `Cc1cc(C)n2nc(-c3ccco3)nc2n1`?
Mtb hypoxia rep: 3; VHR inh abs: -4; FBA Mtb inh: 124*; GDH-TPI inh: 4; Mtb betalactam: 5
